Results from PubChem BioAssay AID1220 (Sanford-Burnham Center for Chemical Genomics, 2008).
About 1,300 (0.68%) of roughly 190,000 compounds were called active. For the sample, actives were picked, then their nearest neighbours and some compounds at random. Values without a mark were called inactive. Cut-off read from the data, not from the text of the source: active = inhibition above about 50%; inactive = the rest.

Target: Mannose-6-phosphate isomerase (Homo sapiens) (UniProt P34949)
Assay: human PMI inhibitors, high substrate, primary screen, biochemical, fluorescence intensity, high mannose 6-phosphate (AID 1220)
Conditions: recombinant PMI enzyme, coupled fluorescence intensity; at 20 µM; hits give high values

Sequence of Mannose-6-phosphate isomerase (Homo sapiens) (P34949 whole entry, looked up): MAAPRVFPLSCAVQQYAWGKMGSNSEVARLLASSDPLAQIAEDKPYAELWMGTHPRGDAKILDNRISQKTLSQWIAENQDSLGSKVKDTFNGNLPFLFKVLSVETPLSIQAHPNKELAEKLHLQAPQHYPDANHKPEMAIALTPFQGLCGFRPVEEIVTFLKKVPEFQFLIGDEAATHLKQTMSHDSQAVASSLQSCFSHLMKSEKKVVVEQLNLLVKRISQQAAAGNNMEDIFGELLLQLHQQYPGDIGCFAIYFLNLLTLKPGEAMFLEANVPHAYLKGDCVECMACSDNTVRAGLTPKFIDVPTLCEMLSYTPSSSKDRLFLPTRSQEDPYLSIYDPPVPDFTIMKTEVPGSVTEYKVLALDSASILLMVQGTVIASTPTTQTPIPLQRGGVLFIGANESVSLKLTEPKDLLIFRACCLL

Row | Structure (SMILES) | inhibition
1 | CSc1ccccc1NC(=O)CCn1c(=O)sc2ccccc21 | -0.9%
2 | Cc1nc2sccn2c1P(c1c(C)nc2sccn12)c1c(C)nc2sccn12 | -5.7%
3 | Cc1c(NC(=O)OCCSc2nc(N(C)C)nc(N(C)C)n2)sc(=S)n1C | 5.4%
4 | Cc1[nH]c(=S)[nH]c(=O)c1CCCO | 5.3%
5 | Cc1ccc(NC(=O)c2ccc(F)c(S(=O)(=O)N3CCOCC3)c2)cc1F | 0.5%
6 | COc1ccc(-c2cc(C(=O)Nc3c(C)nn(Cc4ccc(Cl)cc4)c3C)no2)cc1 | 1.1%
7 | CCCn1c(C)cc(/C=C(\C#N)C(=O)OCC(=O)NC(=O)NC(C)(C)C)c1C | -3.7%
8 | COc1ccc2cc3cc(C(=O)NCCN4CCN(Cc5ccccc5)CC4)oc3nc2c1 | -5.6%
9 | COc1cc(C2C(C#N)=C(C)NC3=C2C(=O)CC(C)(C)C3)ccc1O (configuration not stated) | 3.8%
10 | Cc1ccc2nc(SCC(=O)Nc3cccc(S(=O)(=O)N(C)C)c3)[nH]c2c1 | 10.5%
11 | CCOC(=O)c1c(-c2cccc([N+](=O)[O-])c2)csc1NC(=O)C1CC1 | 40.4%
12 | CCc1nnc(NC(=O)CSc2nnc3c4ccccc4n(C)c3n2)s1 | 2%
13 | Cn1ncc(N=Cc2ccccc2)c1C(=O)Nc1cccc(Cl)c1 | 14.7%
14 | O=C(O)c1cc2c(ccc3ccccc32)o1 | 9.6%
15 | N#Cc1ccc(OCC(=O)NCC2(N3CCCCC3)CCCCC2)cc1 | -10.6%
16 | CCOC(=O)c1ccc(NC(=S)N(CCN2CCCCCC2)Cc2cccs2)cc1 | 2.9%
17 | COc1ccc(NC(=S)Nc2cccc(C(C)=O)c2)cc1OC | 50.5% (active)
18 | C=CCn1c(Cc2ccc(OC)cc2)nnc1SCC(=O)NCCc1ccccc1 | -0.7%
19 | CCOCC(=O)Nc1nnc(COCC)s1 | -1.8%
20 | CCN1C(c2ccccc2)=C(c2ccccc2)S/C1=C/C=C1\SC(=S)N(C)C1=O | 54.4% (active)
21 | Cc1ccc(S(=O)(=O)NCc2nc3ccccc3[nH]2)cc1 | 5%
22 | COc1cc2cnc(Cl)nc2cc1OC | 54.8% (active)
23 | C=CC[n+]1c(/C=C2\C=Cc3cc(C)ccc3N2CC)ccc2ccccc21 | 9%
24 | CCCC(=O)OCCNc1cc(Sc2nccn2C)c2nonc2c1[N+](=O)[O-] | 30.4%
25 | Cc1ccc(OC(=O)C(F)(F)F)c2c1NCCC2 | 11.5%
26 | Cc1[nH]c2c(C)cccc2c1CCNC(=O)c1ccc2c(c1[N+](=O)[O-])C(=O)c1ccccc1C2=O | 55.5% (active)

Row | Structure (SMILES) | inhibition
27 | CCc1nnc(NC(=O)c2ccc(N(C)S(=O)(=O)c3ccccc3)cc2)s1 | -6.4%
28 | CCOc1cc(Cl)c(NC(C)=O)cc1OCC | -3.5%
29 | Cc1nc2ccccn2c1C(=O)NN=C1CCCC1 | -5%
30 | C#CCOC(=O)Nc1cccn(Cc2c(Cl)cccc2Cl)c1=O | -71%
31 | COCc1cc(CN2CCN(C)CC2)c(O)c2ncccc12 | 37.9%
32 | N#C/C(=C\c1cn(CCOc2ccccc2)c2ccccc12)C(=O)NCc1ccco1 | -1.2%
33 | Cc1sc2nc3c(C(=O)N4CCCC4)cc(C(=O)c4ccccc4O)cn3c(=O)c2c1C | 7.7%
34 | CCc1ccccc1OCc1nc2ccc(S(=O)(=O)N3CCOCC3)cc2[nH]1 | 9.5%
35 | Cc1ccc(-c2cc(C(=O)O)n(-c3ccc(S(N)(=O)=O)cc3)n2)cc1 | -17.2%
36 | Cc1ccc(C2CC(=O)N3CN(Cc4ccco4)CSC3=C2C#N)cc1 (configuration not stated) | 62.6% (active)
37 | Cn1cccc1CNC(=O)Nc1ccccc1 | -5.8%
38 | Cc1c(NC(=O)CN2CCN(c3ccc(O)cc3)CC2)c(=O)n(-c2ccccc2)n1C | 53% (active)
39 | O=C(COc1cccc2c1CCN(Cc1ccc(Cl)cc1)C2=O)N1CCOCC1 | -2.4%
40 | Nc1c(S(=O)(=O)c2ccccc2)c2nc3ccccc3nc2n1C1CC1 | 0.4%
41 | COc1ccc(C2CC(=O)N3CN(Cc4ccco4)CSC3=C2C#N)cc1 (configuration not stated) | 73.2% (active)
42 | Cc1cc(C)cc(NC(=O)C2(c3cccs3)CCOCC2)c1 | 3.6%
43 | Cc1ccc(/C=C2\SC(=S)N(C3CCS(=O)(=O)C3)C2=O)cc1 (configuration not stated) | -2.5%
44 | O=C(CNc1cccc2ccccc12)N/N=C/c1ccc([N+](=O)[O-])o1 | 60.4% (active)
45 | COc1ccc2c(c1)CC/C2=N\OC(=O)c1cccc(C)c1 | 2.5%
46 | CC1CCN(CCNC(=O)CN(C)S(=O)(=O)c2cccc3nsnc23)CC1 | 0.3%
47 | Oc1ccc2ccccc2c1C=Nc1ccc(Cl)cn1 | 75.2% (active)
48 | N#CC(=C=[N-])C1=C(C#N)C(c2ccccc2F)C([n+]2ccccc2)C(O)(C2CC2)N1 (configuration not stated) | 21.1%
49 | O=C(Oc1cccc2c(OC(=O)N3CCOCC3)cccc12)N1CCOCC1 | 2.4%
50 | CC1=C(C#N)C(=O)NC(=O)/C1=C\c1ccc(-c2ccc(C)cc2[N+](=O)[O-])o1 | 48.6%
51 | CCOc1ccc(NC(=O)c2ccccc2O)cc1 | -0.8%
52 | CC(=O)C1=C(C)OC(N)=C(C#N)C1c1ccco1 (configuration not stated) | 10.4%

Row | Structure (SMILES) | inhibition
53 | COc1ccc(OC)c(-n2c(N)c(C(=O)NCC3CCCO3)c3nc4ccccc4nc32)c1 (configuration not stated) | 17.6%
54 | O=c1[nH]c2ccccc2c(O)c1-c1cc2ccccc2oc1=O | -2.4%
55 | CCOc1ccc(Br)cc1/C=N/O | 16.4%
56 | CC(C)c1ccc(NC(=S)Nc2ccc3cn[nH]c3c2)cc1 | 46.1%
57 | CCn1c(Cc2cccs2)nnc1SCC(=O)NC(C)(C)C | -5.7%
58 | Cc1nnc(NC(=O)C(C)Oc2ccc3c(C)cc(=O)oc3c2)s1 (configuration not stated) | -8.9%
59 | Nc1nc2c(Cl)ccc(Cl)c2s1 | 8%
60 | CC1(C)CC(=O)C2=C(C1)NC(=O)NC2c1ccccc1 (configuration not stated) | -2.6%
61 | Cc1nc(N2CCCC2)c2ccsc2n1 | -2.9%
62 | CCOC(=O)c1c(-c2ccco2)csc1NC(=O)CSc1nnc(N)s1 | 9.8%
63 | O=C(O)c1cc(-c2ccc(/C=C3/SC(=S)N(Cc4ccccc4)C3=O)o2)ccc1Cl | -34.8%
64 | COc1ccc(CNCc2ccco2)cc1OCc1ccccc1 | 10.6%
65 | COC(=O)C1Sc2[nH]c(=O)sc2C(c2ccc(Cl)cc2)C1C(=O)OC (configuration not stated) | 34.7%
66 | COC(=O)c1cccc(NC(=S)N2CCCCC2)c1 | -3.2%
67 | COc1ccc(NC(=O)C(c2cc3c(cc2[N+](=O)[O-])OCO3)N(C)C)cc1 (configuration not stated) | 55.6% (active)
68 | CN1C=CC2=C(C#N)C(N)C(C#N)(C#N)[C@H](c3ccccc3)[C@H]2C1 (some centres not stated) | 61% (active)
69 | CCN1C(=O)/C(=C/C=C2/SCCN2C)SC1=S | 27.6%
70 | Cc1ccc2cccc(NC(=O)C(F)(F)F)c2n1 | 9.3%
71 | NS(=O)(=O)c1ccc(CCNC(=O)c2ccc(S(=O)(=O)N3CCCCC3)cc2)cc1 | -2.8%
72 | COc1cc(OC)c(C2CC(=O)N3CN(c4ccccc4)CSC3=C2C#N)cc1OC (configuration not stated) | 31.4%
73 | CC1CCCCC1NC(=O)CCCn1c(=S)[nH]c2ccccc2c1=O (configuration not stated) | -12.4%
74 | CCOC(=O)c1cnc2ccc(OCC)cc2c1NCc1cccnc1 | 62.8% (active)
75 | Cc1cccc(C)c1NC(=O)CSc1nnc(Cc2ccccc2)o1 | -13.2%
76 | N#Cc1cnc2c(-c3ccccc3)c(-c3ccccc3)nn2c1N | 15.3%
77 | COCc1cc(CN2CCCC2)c(O)c2ncccc12 | 35.4%
78 | COc1ccc(N(C(=O)Cn2nnc3ccccc32)C(C(=O)NC(C)(C)C)c2ccc(OC)c(O)c2)cc1 (configuration not stated) | -4%

Row | Structure (SMILES) | inhibition
79 | Nc1nc(SCC(=O)NCC2CCCO2)n[nH]1 (configuration not stated) | 5.9%
80 | CCCC(=O)NC(c1ccccc1OC)c1ccc2cccnc2c1O (configuration not stated) | 39.5%
81 | Cc1ccc(CN(c2ccc(C(=O)N3CCCC3)cc2)S(C)(=O)=O)cc1 | -1.2%
82 | CN1CCC/C1=C/C=C1\SC(=S)NC1=O | 53.1% (active)
83 | C=CCn1c(SCC(=O)Nc2ccccc2)nnc1-c1cccc(S(=O)(=O)N2CCOCC2)c1 | 3.2%
84 | Cn1c(C(=O)NC2CC2)cc2c(=O)n(C)c3ccccc3c21 | 0%
85 | CCOc1cc(NC(=S)NCC2CCCO2)c(OCC)cc1NC(=O)c1ccc(C)cc1 (configuration not stated) | 58.2% (active)
86 | O=[N+]([O-])c1c(NCCCO)cc(N2CCN(Cc3ccc4c(c3)OCO4)CC2)c2nonc12 | 45.2%
87 | O=C(CCc1ccccc1)Nc1ccc(N2CCCCC2)cc1 | 3.5%
88 | CC(C)(C)C1CCc2c(sc(NC(=O)CSc3nnc(-c4ccccc4)o3)c2C#N)C1 (configuration not stated) | 15.1%
89 | CC(CNc1ccccc1O)C(=O)O (configuration not stated) | 64.7% (active)
90 | COc1cc(CN2CCCC(C(=O)c3ccc4c5c(cccc35)CC4)C2)cc(OC)c1O (configuration not stated) | 74.7% (active)
91 | Cc1ccc([N+](=O)[O-])cc1S(=O)(=O)NCCc1c(C)[nH]c2c(C)cccc12 | -3%
92 | COc1cc(SC)ccc1C(=O)N1CCN(c2ccc(O)cc2)CC1 | 55.8% (active)
93 | CCN1/C(=C/c2ccc3cc(C)ccc3[n+]2CC)Sc2cc(C)ccc21 | 15%
94 | Cc1nn2cnc3sc4c(c3c2nc1=O)CCCC4 | 1.4%
95 | Cc1ccc2c(c1)nnn2C1CCN(S(=O)(=O)c2ccc(C(=O)N3CC(C)CC(C)C3)cc2)CC1 (configuration not stated) | 10.4%
96 | Cc1ccc(C(=O)/C=C/c2c[nH]c3ccccc23)cc1 | 54.4% (active)
97 | Cc1cccc(N2CCN(C(=O)c3ccccn3)CC2C)c1 (configuration not stated) | 9.3%
98 | c1ccc2c(c1)ccc1ncccc12 | -5.5%
99 | COc1ccc(N/C(C)=C/C(=O)c2ccccc2)cc1 | 14.3%
100 | CCN(c1ccccc1)S(=O)(=O)c1ccc(Cl)c(NC(=O)COC(=O)C2CC2C)c1 (configuration not stated) | 6.5%
101 | CCn1c(SCC(=O)N2CCCCC2C)nc2ccsc2c1=O (configuration not stated) | -3.6%
102 | COc1ccc(C(O)c2nccn2C)cc1 (configuration not stated) | 9.1%
